From PubChem BioAssay (NCI)
“And” between values parts separate entries of the source, which are not always exact repeats. Equal values may be shown once. About 83,000 compounds went through this panel and 20% of them were active in at least one assay; those are over-represented in the sample as a whole.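 In brief: 96-well plates, 48 h treatment, single concentration, percent growth endpoint.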 The source made the active and inactive calls.

Each compound was assayed on T-47D breast (assay: NCI-60 one-dose screen, 48 h (100 = growth as untreated, 0 = no growth, -100 = all killed)). Conditions: 0.01 µM.
Experimental: Growth inhibition of the T-47D human tumor cell line is measured as a screen for anti-cancer activity. Cells are grown in 96 well plates and exposed to the test compound for 48 hours. Compounds are tested at a single concentration, which is 10^-5 M for most compounds. The reported endpoint is percent growth (GI% or GIPRCNT), where numbers from 0 - 100% represent growth inhibition, and numbers from -100% - 0 represent cell death. For example, a value of 40 represents 60% growth inhibition. A value of 0 means no net growth occurred over the course of the experiment. A value of -40 indicates 40% of cells at the beginning of the experiment died by the end of the experiment. A value of -100 means all cells are dead at the end of the experiment.
NCI-60 Human Tumor Cell Lines Screen was performed using the standard one-dose NCI protocol, which is described in more detail at https://dtp.cancer.gov/discovery_development/nci-60/default.htm.
Compounds with GIPRCNT values below 10 were considered active. Activity score was based on GIPRCNT using the following formula: […]
Score is 0 for GIPRCNT values of 100 or above, 50 for GIPRCNT values of 0, and 100 for GIPRCNT values of -100.
CC(=O)O[C@H]1C(=O)[C@@]2(C)[C@H]([C@H](OC(=O)c3ccccc3)[C@]3(O)C[C@H](OC(=O)[C@H](O)[C@@H](NC(=O)c4ccccc4)c4ccccc4)C(C)=C1C3(C)C)[C@]1(OC(C)=O)CO[C@@H]1C[C@@H]2O was tested, and the growth was 35.5% (inactive).

Same assay, conditions: 2.5 µM
CC(=O)O[C@H]1C(=O)[C@@]2(C)[C@H]([C@H](OC(=O)c3ccccc3)[C@]3(O)C[C@H](OC(=O)[C@H](O)[C@@H](NC(=O)c4ccccc4)c4ccccc4)C(C)=C1C3(C)C)[C@]1(OC(C)=O)CO[C@@H]1C[C@@H]2O was tested, and the growth was 27.9% (inactive).

Same assay, conditions: 5 µM
In the case of CC(=O)O[C@H]1C(=O)[C@@]2(C)[C@H]([C@H](OC(=O)c3ccccc3)[C@]3(O)C[C@H](OC(=O)[C@H](O)[C@@H](NC(=O)c4ccccc4)c4ccccc4)C(C)=C1C3(C)C)[C@]1(OC(C)=O)CO[C@@H]1C[C@@H]2O, the growth is reported as 32.5% (inactive).

Same assay, conditions: 10 µM
NCc1c(O)ccc2ccccc12 was tested, and the growth was 98.3% (inactive). O=C(CNS(=O)(=O)Cc1ccccc1)NNc1ccccc1 was tested, and the growth was 56.6% (inactive). In the case of O=C1c2ccccc2CCC1(Br)Br, the growth is reported as -23.8% (active). CC1CCC2(C(=O)O)CCC3(C)C(=CCC4C5(C)CC(O)C(O)C(C)(CO)C5C(O)CC43C)C2C1C (stereo not given) was tested, and the growth was 97% (inactive). For O=C(NC(=S)Nc1ccccn1)c1ccccc1, the growth was 59.1% (inactive). In the case of CC(=O)O[C@H]1C(=O)[C@@]2(C)[C@H]([C@H](OC(=O)c3ccccc3)[C@]3(O)C[C@H](OC(=O)[C@H](O)[C@@H](NC(=O)c4ccccc4)c4ccccc4)C(C)=C1C3(C)C)[C@]1(OC(C)=O)CO[C@@H]1C[C@@H]2O, the growth is reported as 48.7% (inactive) and 32.3% (inactive). With Nc1nc(N)c2cc(Sc3ccc4ccccc4c3)ccc2n1 the growth was 45.8% (inactive). For CN(C)CCNc1cccc2sc3ccc(O)cc3c(=O)c12, the growth was 64.4% (inactive). O=[N+]([O-])c1cc(S(=O)(=O)Nc2ccccc2)ccc1Cl was tested, and the growth was 69.6% (inactive). In the case of CC[C@@]1(OC(=O)CN(C)C)C(=O)OCc2c1cc1n(c2=O)Cc2cc3c(N)cccc3nc2-1, the growth is reported as 13.3% (inactive). With Cc1cc(O)c2c(c1O)C(=O)C13C(=C2O)C(=O)C2C(O)C1C1C(O)C3C(=O)C3=C(O)c4c(O)cc(C)c(O)c4C(=O)C321 (stereo not given) the growth was -1.74% (active). In the case of Cc1cc(C)c(N2C(=O)CC(Sc3ccccc3N)C2=O)c(C)c1 (stereo not given), the growth is reported as 87.8% (inactive). Cn1ncc2cc3c(Nc4ccc(Cl)cc4)cccc3nc21 was tested, and the growth was 77.2% (inactive). With COc1ccc2c(c1)[nH]c1c(/C=C/c3ccccc3)nccc12 the growth was 43.7% (inactive). For S=C1SCN(CCc2ccccc2)CN1CCc1ccccc1, the growth was 70.8% (inactive). COc1ccc2oc(-c3ccc(Cl)cc3)c(N3CCN(C)CC3)c2c1 was tested, and the growth was 14.6% (inactive). In the case of N#CC(=C1C=CC(=NO)C=C1)c1ccccc1, the growth is reported as -8.58% (active). Cc1c(-c2ccccc2)[nH]c2ccccc12 was tested, and the growth was 92.4% (inactive). In the case of CN(C)c1ccc(/C=C/c2ccnc3ccccc23)cc1N, the growth is reported as 48.3% (inactive). With CCC(=O)Oc1ccc(/C=N/NC(N)=S)nc1 the growth was 35.7% (inactive). With CCC(C)(c1ccc(O)c(C)c1)c1ccc(O)c(C)c1 the growth was -5.53% (active). With O=c1[nH]cc(/C=N\Nc2ccccc2)c(=O)[nH]1 the growth was 42.4% (inactive). With O=C1C=CC(=O)N1c1ccc(N2C(=O)C=CC2=O)cc1 the growth was 95.9% (inactive). With COc1ccc(C(C#N)=C2C=CC(=NO)C=C2)cc1 the growth was 1.56% (active). Cc1cc(N=C2C=CC(=[N+](C)C)C=C2)c(N)cc1N was tested, and the growth was 87.1% (inactive). O=Nc1ccc(Nc2ccccc2)cc1 was tested, and the growth was 63.2% (inactive). With O=C(O)c1ccccc1.[Ag] the growth was 72.6% (inactive). O=C1c2cccc3cc([N+](=O)[O-])cc(c23)C(=O)N1CCN1CCCC1 was tested, and the growth was -6.31% (active). In the case of O=C1C(Cl)=C(Cl)C(Cl)(Cl)C(Cl)C1(Cl)Cl (stereo not given), the growth is reported as 91.9% (inactive). With COc1cc(N)ccc1Nc1c2ccccc2nc2ccccc12 the growth was 92.3% (inactive). For N#C/C(=C/N1C(=O)/C(=C/c2ccc([N+](=O)[O-])cc2)SC1=S)c1nc2ccccc2s1, the growth was 53.6% (inactive). In the case of CN(CC(=O)O)c1ccc(/C=C/c2ccnc3ccccc23)cc1, the growth is reported as 55.4% (inactive). For COc1cccc(C(c2cc3c(cc2O)OCO3)N2CCOCC2)c1OC (stereo not given), the growth was 97.2% (inactive). With O=S(=O)(c1cc(Cl)ccc1O)c1cc(Cl)ccc1O the growth was 67% (inactive). With COc1ccc(N)c2c1C(=O)c1ccccc1C2=O the growth was 81.9% (inactive). With CCOC(=O)[C@]1(Br)CC[C@@]1(Br)C(=O)OCC the growth was 70.7% (inactive). With Cn1c2nc3ccccc3c-2nc2ccccc21 the growth was 78.9% (inactive) and 72% (inactive).
